Each structure is given as a SMILES string. Unmarked numbers belong to inactive results. Records with an inconclusive call do not appear. The source made the active and inactive calls. Unless noted, calls follow the shape of the dose curve; as a rule, active = well fitted curve in either direction with a large enough effect (not every such curve was filed as active); inconclusive = small, poorly fitted or top-dose-only effect, or another doubt; inactive = flat fitted curve, though single readings scatter.

Experiment [1] in a line: AP1 Signaling Pathway (AID 357).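 Also: ME-180 reporter cells stimulated with EGF at its EC50 level; % is scaled to controls: 0 for no effect and ±100 for the full control effect.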 To be noted: ME-180 AP-1-bla reporter, EGF-induced, beta-lactamase ratio, 5 h; at 7.69 µM (top of the series) unless noted. An outline of the steps: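 Modulation of EGF-driven AP-1 transcription was assessed with a beta-lactamase reporter in ME-180 cells. Compound and EC50 EGF were co-incubated 5 hours at 37 °C before 2.5-hour CCF4 loading at room temperature and dual-emission reading.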

For experiment [2], the target named is Cytochrome P450 1A2 (Homo sapiens) (UniProt P05177). Briefly: p450-cyp1a2 (AID 410; calls by dose curve; also: potency is read from the fitted curve at half-maximal effect;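 as to activity change, negative = inhibition: -100% = full effect of reference inhibitor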). An outline of the steps:
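20nM CYP1A2, 100uM Luciferin-ME (=Km), 100mM KPO4; cpd 10 min RT; +NADPH regen, 60 min RT; stop/detect 20 min; luminescence. Normalized to furafylline 57 uM = full inhibition.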

Experiment [3] can be described thus: NFAT Signaling Pathway (AID 444).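 Also: carbachol stimulus at about its EC50 of 1 µM final; % is scaled to controls: 0 for no effect and ±100 for the full control effect.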 To be noted: Jurkat NFAT-bla M1, carbachol, beta-lactamase ratio, 5 h; at 7.69 µM (top of the series) unless noted. Put shortly: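 Read-out: CCF4 FRET ratio (460 nm/530 nm) after 1 h RT dye loading, used for %activity and AC50 from titration series. Cells: Jurkat NFAT-β-lactamase/M1 line, treated with compound plus 1 uM carbachol for 5 h, 37 °C.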

Experiment [4] can be described thus: Stat Signaling Pathway (AID 446).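 Also: ME-180 cervical cancer cells given 40 pM IL-6 alongside compound; SIE-controlled beta-lactamase reporter measured as 460/530 nm FRET emission ratio; % is scaled to controls: 0 for no effect and ±100 for the full control effect.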 To be noted: ME-180 (cervical carcinoma) SIE beta-lactamase reporter, IL-6 stimulated, 5 h; at 7.69 µM (top of the series) unless noted. An outline of the steps:
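Compound effects on IL-6-induced STAT reporter activity were measured in ME-180 cells. After overnight culture, cells were co-treated with 40 pM IL-6 for 5 hrs before beta-lactamase substrate loading at room temperature.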

The target of experiment [5] is Glucocorticoid receptor (Homo sapiens) (UniProt P04150). Briefly: GR-GFP Redistribution (AID 450;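 active = compounds whose dose series gives a full or clear partial fitted curve of increased nuclear translocation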; also: potency is read from the fitted curve at half-maximal effect). To be noted: U2OS GR-GFP nuclear translocation, laser cytometry, 2 h.
For experiment [6] the target is unchanged. Nature of the experiment: GR-EFC Redistribution (AID 451; calls by dose curve; also: potency is read from the fitted curve at half-maximal effect). To be noted: CHO-K1 GR-EFC translocation, beta-gal luminescence, 2 h. Put shortly: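 Translocation of GR-ED fusion to nuclear EA restores b-gal, read by luminescence after 1 h room-temperature detection. Engineered CHO-K1 biosensor cells, 1,000/well, exposed 2 h at 37 C to titrations up to 46 uM final.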

Experiment [7] concerns the target Mitogen-activated protein kinase 10 (Mus musculus) (UniProt Q61831). Briefly: JNK3 AlphaScreen Assay (AID 530).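 Also: kinase came from lysate of stimulated human HepG2 cells; signal reports phosphorylation of biotinylated GST-cJun 1-79 at Ser73 with 10 µM ATP; % is scaled to controls: 0 for no effect and ±100 for the full control effect.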 An outline of the steps:
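Kinase buffer: 20 mM Tris-HCl pH 7.6, 10 mM MgCl2, 1 mM DTT, 0.1 mM Na3VO4, 0.01% Tween-20; ATP 10 uM. Substrate biotin-GST-cJun(1-79), enzyme from activated HepG2 lysates. Detection by Ser73 phospho-antibody AlphaScreen.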
For orientation: Bead proximity is the source of the signal in Alpha formats.

Experiment [8] has as its target 3',5'-cyclic-AMP phosphodiesterase 4B (Homo sapiens) (UniProt Q07343). Nature of the experiment: qHTS Assay for Inhibitors of PDE-IV (AID 607; active = well fitted activation curve with a large enough effect in the main read-out, with a control signal flat, not every such curve was filed as active; also: % of control where 0% means no effect). Put shortly:
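ACTOne HEK293 cells carry a modified cAMP-gated CNG channel and express endogenous PDE4; plated 1000 cells/well, compounds up to 22.9 uM final. Membrane-potential dye fluorescence (ex 535/em 590) was read; parental cells received 10 uM forskolin + 100 uM RO 20-1724.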
A general note: Quantitative high-throughput screening tests each substance at several concentrations.

The target in experiment [9] is Cytochrome P450 3A4 (Homo sapiens) (UniProt P08684). Briefly: qHTS Assay for Activators of Cytochrome P450 3A4 (AID 885; active = well fitted curve in the direction sought with a large enough effect; an effect the other way counts as inactive or inconclusive; also: nearly all actives have a fitted effect of over 65% in size). An outline of the steps:
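CYP3A4 activity: Luciferin-PPXE O-dealkylation, 25uM substrate, 200mM KPO4, RT throughout. Read-out is luciferase luminescence; higher values reflect activation.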

Experiment [10] can be described thus: qHTS Assay for Identification of Small Molecule Agonists for Thrombopoietin (TPO) Signaling Pathway (AID 917; active = well fitted curve in the direction sought with a large enough effect; an effect the other way counts as inactive or inconclusive; also: % is scaled to controls: 0 for no effect and ±100 for the full control effect). An outline of the steps:
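First, Ba/F3 cells with human TPO receptor were held overnight without IL-3. Next, compounds and TPO (26 pM final) were added. After 24 hrs at 37 C, luciferase detection reagent was added and luminescence measured following 10 min at room temperature.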

The target in experiment [11] is Pyruvate kinase (Leishmania mexicana) (UniProt Q27686). Nature of the experiment: qHTS Validation Assay for Inhibitors of Leishmania Mexicana Pyruvate Kinase (AID 945; active = well fitted curve in the direction sought with a large enough effect; an effect the other way counts as inactive or inconclusive;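 also: 0% = DMSO only neutral control wells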). An outline of the steps: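 Purified LmPYK (E451W mutant, 0.2 nM) was incubated 1 h at room temperature with 0.5 mM PEP and 0.1 mM ADP in 50 mM imidazole pH 7.2, 50 mM KCl, 7 mM MgCl2; ATP formed was read by PKLight luminescence, normalized to DMSO wells.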

Experiment [12] has as its target Pyruvate kinase PKM (Homo sapiens) (UniProt P14618). Nature of the experiment: qHTS Assay for Activators of Human Muscle Pyruvate Kinase (AID 954; active = well fitted curve in the direction sought with a large enough effect, not every such curve was filed as active;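 also: 0% = uninhibited enzyme and -100% = no enzyme or full thiadiazolimine inhibition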). An outline of the steps: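 A coupled luminescent readout tracked ATP made from ADP by purified PKM2. Final conditions included 0.1 nM enzyme, PEP and ADP at 0.5 and 0.1 mM, pH 7.2 imidazole buffer with BSA, and a one-hour room-temperature reaction.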

Experiment [13] has as its target Alpha-galactosidase A (Homo sapiens) (UniProt P06280). Briefly: Counterscreen for Glucocerebrosidase Inhibitors: qHTS Assay for Human alpha-Galactosidase at pH 4.5 (AID 992; active = well fitted curve in the direction sought with a large enough effect; an effect the other way counts as inactive or inconclusive; also: 0% is about no effect). An outline of the steps:
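Citrate buffer pH 4.5, Tween-20 0.005%. Enzyme 2 nM, substrate 80 uM, 20 min RT. Stop pH 10. Fluorescence Ex 365/Em 440. AC50 by Hill fit.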
For orientation: A counterscreen serves to expose hits that act by an unwanted route or on another target.

Experiment [14] has as its target alpha-glucosidase (Oryza sativa, rice) (UniProt Q653V4). Briefly: Counterscreen for Glucocerebrosidase Inhibitors: qHTS Assay for Rice alpha-Glucosidase at pH 5.0 (AID 997; active = well fitted curve in the direction sought with a large enough effect; an effect the other way counts as inactive or inconclusive;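 also: 0% = full activity with enzyme and -100% = basal without enzyme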). An outline of the steps:
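Endpoint fluorogenic assay at pH 5.0: compounds (0.7 nM to 77 uM) titrated against 4 nM rice enzyme and 400 uM 4-MU-alpha-glucoside for 20 min at room temperature; NaOH/glycine stop, read ex 365/em 440 nm, Hill-fitted AC50.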

The target of experiment [15] is Cytochrome P450 2D6 (Homo sapiens) (UniProt P10635). Briefly: qHTS Assay for Inhibitors and Substrates of Cytochrome P450 2D6 (AID 891; active = well fitted curve in the direction sought with a large enough effect; an effect the other way counts as inactive or inconclusive; also: nearly all actives have a fitted effect of over 60% in size; also: potency is read from the fitted curve at half-maximal effect). An outline of the steps:
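Luminescent read-out of luciferin formed by 5 nM human CYP2D6 demethylating 30 uM Luciferin-ME EGE (Km level) over 60 min at room temperature after NADPH regeneration addition. Data normalized to full inhibition by 1.43 uM quinidine.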

In experiment [16] the target is Guanine nucleotide-binding protein G(i) subunit alpha-1 (Homo sapiens) (UniProt P63096). Briefly: qHTS Assay for Inhibitors of RGS12 GoLoco Motif Activity (Green Fluorophore) (AID 879; active = well fitted curve in the direction sought with a large enough effect; an effect the other way counts as inactive or inconclusive;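 also: 0% = labeled peptide with Gαi1 and full inhibition = labeled peptide alone without protein; negative values mean loss of peptide binding seen as reduced polarization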). Put shortly:
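A drop in FITC polarization marked displacement of the FITC-tagged RGS12 GoLoco peptide (10 nM) from Gαi1 (50 nM). Compounds were incubated 10 min at room temperature in Tris pH 7.5 buffer containing 150 mM NaCl, 0.1 mM GDP and 0.05% NP40; unlabeled peptide titration served as control.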

The target in experiment [17] is Muscarinic acetylcholine receptor M1 (Rattus norvegicus) (UniProt P08482). Briefly: qHTS Assay for Antagonists of Acetylcholine Muscarinic M1 Receptor: Kinetic Measurement of Intracellular Calcium Response (AID 943; active = well fitted curve in the direction sought with a large enough effect; an effect the other way counts as inactive or inconclusive; also: nearly all actives have a fitted effect of over 75% in size). An outline of the steps: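 Read-out: peak over basal Fluo-4 fluorescence, kinetic at 1 Hz for 4 min after EC80 carbachol (100 nM final). Rat M1-CHO cells, dye loaded 1 h at 37C, compound added 10 min before agonist.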

Experiment [18] has the same target. Briefly: qHTS Assay for Antagonists of Acetylcholine Muscarinic M1 Receptor: Measurement of IP-One Response (AID 944; active = well fitted curve in the direction sought with a large enough effect; an effect the other way counts as inactive or inconclusive; also: nearly all actives have a fitted effect of over 75% in size). Put shortly:
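Read-out: HTRF competition between d2-IP1 and Eu-cryptate anti-IP1 antibody, emission 620 and 665 nm. Stimulus was carbachol, EC80 (200 nM), for 30 min in M1-CHO cells (rat receptor), after 10 min compound pre-treatment.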

Experiment [19] deals with Cytochrome P450 2C19 (Homo sapiens) (UniProt P33261). Briefly: qHTS Assay for Inhibitors and Substrates of Cytochrome P450 2C19 (AID 899; active = well fitted curve in the direction sought with a large enough effect; an effect the other way counts as inactive or inconclusive; also: potency is read from the fitted curve at half-maximal effect; nearly all actives have a fitted effect of over 60% in size). An outline of the steps: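 5nM enzyme + 10uM Luciferin-H EGE (=KM), 50mM KPO4; cpd pin-transferred, 10 min 37C; NADPH regen, 60 min 37C; stopped w/ luciferin detection reagent, 20 min; luminescence. Normalized to 57uM ketoconazole (AC100).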

Chain of Pyruvate kinase (Leishmania mexicana) (Q27686 2-499 E452W): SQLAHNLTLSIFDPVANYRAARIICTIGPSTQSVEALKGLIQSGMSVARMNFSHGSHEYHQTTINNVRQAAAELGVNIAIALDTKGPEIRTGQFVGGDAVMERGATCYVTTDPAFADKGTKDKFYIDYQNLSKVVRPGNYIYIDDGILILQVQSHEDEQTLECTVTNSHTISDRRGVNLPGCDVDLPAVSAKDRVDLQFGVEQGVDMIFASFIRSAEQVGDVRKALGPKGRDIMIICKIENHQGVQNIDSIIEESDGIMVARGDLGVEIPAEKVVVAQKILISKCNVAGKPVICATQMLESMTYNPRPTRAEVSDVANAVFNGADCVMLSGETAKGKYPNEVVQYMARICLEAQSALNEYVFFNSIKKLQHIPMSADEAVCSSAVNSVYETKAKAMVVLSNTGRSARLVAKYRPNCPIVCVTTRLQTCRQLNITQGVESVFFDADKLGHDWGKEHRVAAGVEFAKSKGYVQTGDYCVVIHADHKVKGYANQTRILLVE
Chain of Glucocorticoid receptor (Homo sapiens) (P04150 whole entry, looked up, the tested form may be a part): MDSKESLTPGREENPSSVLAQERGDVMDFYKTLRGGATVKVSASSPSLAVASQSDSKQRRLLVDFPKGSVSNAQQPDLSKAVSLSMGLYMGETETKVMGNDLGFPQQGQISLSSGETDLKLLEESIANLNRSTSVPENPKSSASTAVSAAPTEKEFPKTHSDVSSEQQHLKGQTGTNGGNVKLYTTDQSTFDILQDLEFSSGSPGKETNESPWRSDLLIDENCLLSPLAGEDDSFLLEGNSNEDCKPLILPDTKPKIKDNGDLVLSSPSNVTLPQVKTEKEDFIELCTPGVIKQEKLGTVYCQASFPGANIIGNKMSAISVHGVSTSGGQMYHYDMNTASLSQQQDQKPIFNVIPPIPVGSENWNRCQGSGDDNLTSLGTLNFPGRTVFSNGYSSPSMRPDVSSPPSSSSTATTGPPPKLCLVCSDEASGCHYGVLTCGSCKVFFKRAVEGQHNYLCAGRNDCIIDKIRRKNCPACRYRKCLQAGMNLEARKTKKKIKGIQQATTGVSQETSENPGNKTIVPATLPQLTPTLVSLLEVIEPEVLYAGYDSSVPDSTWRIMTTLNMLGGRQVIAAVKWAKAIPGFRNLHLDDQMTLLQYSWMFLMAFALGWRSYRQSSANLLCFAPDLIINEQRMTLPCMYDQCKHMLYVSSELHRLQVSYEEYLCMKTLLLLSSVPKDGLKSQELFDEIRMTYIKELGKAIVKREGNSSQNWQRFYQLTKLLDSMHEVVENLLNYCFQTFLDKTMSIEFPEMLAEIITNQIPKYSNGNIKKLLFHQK
Chain of Cytochrome P450 1A2 (Homo sapiens) (P05177 whole entry, looked up): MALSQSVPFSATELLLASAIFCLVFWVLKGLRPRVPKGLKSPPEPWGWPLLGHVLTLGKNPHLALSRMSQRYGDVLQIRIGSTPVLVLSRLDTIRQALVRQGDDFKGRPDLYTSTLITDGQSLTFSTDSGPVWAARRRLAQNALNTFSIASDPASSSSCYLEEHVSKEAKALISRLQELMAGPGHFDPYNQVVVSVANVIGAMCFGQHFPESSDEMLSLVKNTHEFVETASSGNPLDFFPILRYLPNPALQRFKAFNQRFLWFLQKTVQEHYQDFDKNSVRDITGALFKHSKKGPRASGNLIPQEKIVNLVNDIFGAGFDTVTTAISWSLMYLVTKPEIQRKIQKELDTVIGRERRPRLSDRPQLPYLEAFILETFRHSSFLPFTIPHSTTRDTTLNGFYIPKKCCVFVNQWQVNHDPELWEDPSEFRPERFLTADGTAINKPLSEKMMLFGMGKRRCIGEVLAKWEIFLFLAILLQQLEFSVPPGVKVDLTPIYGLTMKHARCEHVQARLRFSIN
Chain of Alpha-galactosidase A (Homo sapiens) (P06280 whole entry, looked up): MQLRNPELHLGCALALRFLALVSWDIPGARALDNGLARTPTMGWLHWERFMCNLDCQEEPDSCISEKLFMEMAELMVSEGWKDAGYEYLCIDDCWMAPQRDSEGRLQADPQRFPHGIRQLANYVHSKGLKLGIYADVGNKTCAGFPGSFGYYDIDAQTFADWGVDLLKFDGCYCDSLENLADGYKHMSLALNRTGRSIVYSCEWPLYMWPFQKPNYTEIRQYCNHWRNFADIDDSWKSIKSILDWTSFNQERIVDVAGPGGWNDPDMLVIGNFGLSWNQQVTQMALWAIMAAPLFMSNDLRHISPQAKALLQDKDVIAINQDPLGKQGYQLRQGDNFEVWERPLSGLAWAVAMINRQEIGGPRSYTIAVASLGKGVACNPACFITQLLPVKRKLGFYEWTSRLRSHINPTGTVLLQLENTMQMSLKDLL
Chain of Pyruvate kinase PKM (Homo sapiens) (P14618 whole entry, looked up): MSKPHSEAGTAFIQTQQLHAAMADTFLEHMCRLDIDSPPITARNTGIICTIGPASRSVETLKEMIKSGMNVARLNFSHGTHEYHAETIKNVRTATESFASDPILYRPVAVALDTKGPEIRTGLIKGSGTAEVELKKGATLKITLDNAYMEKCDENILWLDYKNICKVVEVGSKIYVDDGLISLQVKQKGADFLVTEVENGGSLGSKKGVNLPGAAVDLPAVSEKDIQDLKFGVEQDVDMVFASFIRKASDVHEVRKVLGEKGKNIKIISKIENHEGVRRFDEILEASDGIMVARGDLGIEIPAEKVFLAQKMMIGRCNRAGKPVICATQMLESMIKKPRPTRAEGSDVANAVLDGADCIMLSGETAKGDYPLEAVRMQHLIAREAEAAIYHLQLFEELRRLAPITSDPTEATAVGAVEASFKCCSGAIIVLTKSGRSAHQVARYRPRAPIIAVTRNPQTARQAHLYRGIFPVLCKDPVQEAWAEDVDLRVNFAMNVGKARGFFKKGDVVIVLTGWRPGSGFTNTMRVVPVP
Chain of 3',5'-cyclic-AMP phosphodiesterase 4B (Homo sapiens) (Q07343 whole entry, looked up): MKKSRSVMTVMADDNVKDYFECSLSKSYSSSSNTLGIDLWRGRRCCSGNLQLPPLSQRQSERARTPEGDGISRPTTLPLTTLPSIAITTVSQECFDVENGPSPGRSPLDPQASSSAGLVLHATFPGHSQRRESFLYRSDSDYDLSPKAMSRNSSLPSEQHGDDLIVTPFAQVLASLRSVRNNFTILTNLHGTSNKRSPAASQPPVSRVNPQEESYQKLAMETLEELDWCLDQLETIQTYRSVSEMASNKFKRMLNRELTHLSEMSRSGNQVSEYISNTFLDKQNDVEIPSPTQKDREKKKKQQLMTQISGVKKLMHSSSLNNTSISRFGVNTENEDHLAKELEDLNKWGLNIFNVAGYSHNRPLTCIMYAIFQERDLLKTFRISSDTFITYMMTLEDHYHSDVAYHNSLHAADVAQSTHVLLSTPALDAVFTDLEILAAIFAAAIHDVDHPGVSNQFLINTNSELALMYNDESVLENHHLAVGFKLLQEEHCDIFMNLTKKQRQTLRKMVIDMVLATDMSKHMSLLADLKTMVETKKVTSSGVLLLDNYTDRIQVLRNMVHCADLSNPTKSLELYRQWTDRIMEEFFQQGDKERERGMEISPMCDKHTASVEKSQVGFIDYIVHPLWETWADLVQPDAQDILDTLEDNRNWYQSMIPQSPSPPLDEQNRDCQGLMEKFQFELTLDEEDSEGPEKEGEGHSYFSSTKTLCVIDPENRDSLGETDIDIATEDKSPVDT
Chain of Cytochrome P450 3A4 (Homo sapiens) (P08684 whole entry, looked up): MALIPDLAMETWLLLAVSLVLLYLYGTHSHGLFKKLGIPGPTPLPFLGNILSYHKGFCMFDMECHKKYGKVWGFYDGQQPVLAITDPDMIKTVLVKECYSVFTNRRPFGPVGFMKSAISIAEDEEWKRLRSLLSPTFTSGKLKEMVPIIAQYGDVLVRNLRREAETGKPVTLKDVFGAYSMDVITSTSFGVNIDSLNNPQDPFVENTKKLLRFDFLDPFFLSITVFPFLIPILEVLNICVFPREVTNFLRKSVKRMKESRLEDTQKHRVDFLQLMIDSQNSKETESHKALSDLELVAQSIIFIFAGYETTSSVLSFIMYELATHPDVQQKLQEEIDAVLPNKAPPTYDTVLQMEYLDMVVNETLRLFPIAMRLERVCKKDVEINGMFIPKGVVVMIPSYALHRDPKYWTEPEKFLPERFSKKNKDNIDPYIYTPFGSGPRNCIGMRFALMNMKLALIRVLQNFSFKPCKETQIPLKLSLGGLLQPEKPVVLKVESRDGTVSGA
Chain of Muscarinic acetylcholine receptor M1 (Rattus norvegicus) (P08482 whole entry, looked up): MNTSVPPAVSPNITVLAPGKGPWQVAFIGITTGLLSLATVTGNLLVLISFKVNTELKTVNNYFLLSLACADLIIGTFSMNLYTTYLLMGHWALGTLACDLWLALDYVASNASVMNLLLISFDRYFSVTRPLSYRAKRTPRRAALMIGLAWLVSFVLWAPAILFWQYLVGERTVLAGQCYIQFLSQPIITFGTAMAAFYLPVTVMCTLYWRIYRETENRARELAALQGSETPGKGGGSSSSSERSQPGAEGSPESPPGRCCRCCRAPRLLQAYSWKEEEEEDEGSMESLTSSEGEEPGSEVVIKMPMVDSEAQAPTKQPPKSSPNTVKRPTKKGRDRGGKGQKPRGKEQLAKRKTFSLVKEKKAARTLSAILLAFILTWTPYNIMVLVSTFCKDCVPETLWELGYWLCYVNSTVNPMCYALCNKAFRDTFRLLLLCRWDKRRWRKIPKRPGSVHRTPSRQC
Chain of Cytochrome P450 2D6 (Homo sapiens) (P10635 whole entry, looked up): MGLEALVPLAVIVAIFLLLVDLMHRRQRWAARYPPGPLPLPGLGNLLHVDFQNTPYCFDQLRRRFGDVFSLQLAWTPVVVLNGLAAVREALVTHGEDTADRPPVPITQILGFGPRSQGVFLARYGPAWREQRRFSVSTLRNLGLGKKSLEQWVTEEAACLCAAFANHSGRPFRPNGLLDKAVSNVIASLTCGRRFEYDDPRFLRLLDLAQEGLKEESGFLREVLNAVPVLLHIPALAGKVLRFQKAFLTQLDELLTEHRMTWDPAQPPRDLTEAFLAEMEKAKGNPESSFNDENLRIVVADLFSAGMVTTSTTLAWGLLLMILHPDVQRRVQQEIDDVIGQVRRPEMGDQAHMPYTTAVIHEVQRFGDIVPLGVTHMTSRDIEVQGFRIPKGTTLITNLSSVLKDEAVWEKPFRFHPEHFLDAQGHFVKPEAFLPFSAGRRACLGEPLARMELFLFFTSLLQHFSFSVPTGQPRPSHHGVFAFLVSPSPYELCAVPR

Turning to `CCCCC/C=C\C[C@H](O)/C=C\c1cccc(C[C@H](O)CCCCO)n1`, the activity change, negative = inhibition was -11.3% [at 38 µM] in experiment [1] and -9.64% [at 38 µM] in experiment [3]. Further, the Potency entry in experiment [2], in experiment [7], in [8], in experiment [9] and in [14] was “inactive” throughout. Further, in experiment [4], the activity, negative = inhibition was 54.3% [at 38 µM]. Moreover, the Potency in [5] and in [6] was more than 46 µM each time. The call in experiment [10], in [11], in experiment [12] and in experiment [13] was inactive.

Take `C[N+]1(CCC(=O)c2ccco2)CC2CCC(CC2)C1` (centres undefined): the activity change, negative = inhibition was 6.86% in experiment [1] and 7.5% in experiment [3]. The Potency result in experiment [2], in [7], in [8] and in experiment [15] was “inactive” in each case. Further, in experiment [4], the activity, negative = inhibition is 1.18%. In addition, the Potency in experiment [5] is more than 46 µM; in [6], more than 9.22 µM.

Consider `CCCC[C@]1(C2CCCC2)Cc2cc(OCC(=O)O)c(Cl)c(Cl)c2C1=O`, for which the figures for the activity change, negative = inhibition in [1] and in experiment [3] were -1.05% [at 38 µM] and -21.4% [at 38 µM], respectively. Also, the Potency result in [2], in experiment [7], in [9], in [17], in experiment [18] and in [14] was “inactive” throughout. In addition, the activity, negative = inhibition in experiment [4] is -1.69% [at 38 µM]. The Potency in [5] and in experiment [6] was more than 46 µM throughout. The compound was classed as inactive in experiment [16], in [11], in experiment [12] and in experiment [13].

As for `CNc1ncnc2c1ncn2[C@@H]1O[C@@H](CO)[C@H](O)[C@@H]1O`, the activity change, negative = inhibition in experiment [1] was -19.9% [at 38 µM]; in [3], 0.83% [at 38 µM]. Besides, the Potency result in experiment [2], in experiment [7], in [8] and in [14] was “inactive” in each case. Moreover, the activity, negative = inhibition in [4] was -6.86% [at 38 µM]. Besides, the Potency in experiment [5] and in [6] was more than 46 µM in each case. Also, the outcome in experiment [11], in experiment [12] and in experiment [13] was inactive.

In the case of `NNC(=O)CNc1cccc(Br)c1`, the activity change, negative = inhibition in experiment [1] is -0.367%; in experiment [3] it was -6.61%. The Potency is 0.501 µM (active) in [2], more than 46 µM in experiment [5] and more than 9.22 µM in experiment [6]. For the same compound, in [4], the activity, negative = inhibition was -6.81%. Also, the Potency result in experiment [7], in experiment [8] and in experiment [9] was “inactive” throughout.

`C[C@]1(c2ccccc2)O[C@@H]2C[C@@H]3[C@@H]4CCC5=CC(=O)C=C[C@@]5(C)[C@]4(F)[C@H](O)C[C@]3(C)[C@@]2(C(=O)CO)O1`: the activity change, negative = inhibition in experiment [1] is 7.91%; in [2], -16.4% [at 2.29 µM]; in experiment [3] it was -6.34%. Besides, the activity, negative = inhibition in [4] is -4.73%. Moreover, the Potency in experiment [5] was < 2.95e-05 µM (active); in [6], 0.00231 µM (active). Besides, the Potency result in experiment [7], in experiment [8] and in experiment [9] was “inactive” in each case.

Consider `CN(CCc1ccccn1)c1ccc2c(c1)Cc1ccccc1-2`, for which the figures for the activity change, negative = inhibition in experiment [1] and in experiment [3] were -10.1% and -13.8%, respectively. Moreover, the Potency is 0.631 µM (active) in [2]; more than 46 µM in experiment [5]; more than 9.22 µM in [6]; 3.16 µM (active) in experiment [15]; 0.794 µM (active) in [19]. Besides, the activity, negative = inhibition in experiment [4] was 7.42%. Also, the Potency result in experiment [7], in experiment [8] and in [9] was “inactive” throughout.
